High-throughput results: PubChem BioAssay, The Scripps Research Institute Molecular Screening Center
HTR5A inv ag: HTR5A inverse agonists in luminescence cell assay, primary screen, counter-screen for OPRM1-OPRD1 heterodimer inverse agonist project, full-deck HTS; HTR5A cell line, inverse agonism; inhibition, % at 9.3 µM; 340,000 tested, 0.083% active; 5-hydroxytryptamine receptor 5A (Homo sapiens), P47898; in the data active = inhibition mostly above about 23%, no sharp cut-off; inactive = mostly below about 18%
MOR-DOR ag-1: agonists of OPRM1-OPRD1 heterodimerization, primary screen, cell-based, luminescence; activation, % at 9.3 µM; Mu-type opioid receptor (Homo sapiens) + Delta-type opioid receptor (Homo sapiens), …; 340,000 tested, 0.3% active; cells
Target sequence (P35372 whole entry, looked up): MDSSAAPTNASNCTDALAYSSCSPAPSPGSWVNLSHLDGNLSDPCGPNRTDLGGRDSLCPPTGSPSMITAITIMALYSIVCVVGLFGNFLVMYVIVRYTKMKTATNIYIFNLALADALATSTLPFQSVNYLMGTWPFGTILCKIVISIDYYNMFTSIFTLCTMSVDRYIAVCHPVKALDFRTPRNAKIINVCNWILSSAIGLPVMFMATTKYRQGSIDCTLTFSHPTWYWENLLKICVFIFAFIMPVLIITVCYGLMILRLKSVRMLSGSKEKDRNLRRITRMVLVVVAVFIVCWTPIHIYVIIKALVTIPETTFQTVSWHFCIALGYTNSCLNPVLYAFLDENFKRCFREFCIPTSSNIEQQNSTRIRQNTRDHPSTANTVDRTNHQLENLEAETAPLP
Target sequence (P41143 whole entry, looked up): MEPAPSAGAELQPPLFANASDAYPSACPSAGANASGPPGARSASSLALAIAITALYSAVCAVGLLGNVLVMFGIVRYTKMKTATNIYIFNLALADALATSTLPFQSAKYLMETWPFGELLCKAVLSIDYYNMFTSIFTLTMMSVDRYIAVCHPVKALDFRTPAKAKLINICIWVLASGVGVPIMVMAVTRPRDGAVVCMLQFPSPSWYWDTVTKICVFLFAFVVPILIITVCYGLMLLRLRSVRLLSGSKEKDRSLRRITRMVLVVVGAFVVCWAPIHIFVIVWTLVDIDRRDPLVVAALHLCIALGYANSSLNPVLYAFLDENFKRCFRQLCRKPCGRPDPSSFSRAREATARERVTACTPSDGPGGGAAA
OPRM1-OPRD1 inv: inverse agonists of MOR-DOR heterodimerization, primary screen, cell-based, luminescence. Mu-type opioid receptor (Homo sapiens) + Delta-type opioid receptor (Homo sapiens), …. cell-based MOR-DOR heterodimer luminescence, inverse agonism. inhibition, % at 9.3 µM. 340,000 tested, 0.21% active; in the data active = inhibition above about 22%, passing the limit was not always enough
HTR5A ag: HTR5A agonists in luminescence cell assay, primary screen, counter-screen for OPRM1-OPRD1 heterodimer agonist project, full-deck HTS; 5-hydroxytryptamine receptor 5A (Homo sapiens), P47898; cell-based; 340,000 tested, 0.61% active; AID 504692, 2011; activation, % at 9.3 µM; in the data active = activation mostly above about 9.5%, no sharp cut-off; inactive = mostly below about 7.6%
MOR-DOR ag-2: OPRM1-OPRD1 heterodimerization promoters, counter-screen for HTR5A agonist project, cell-based, luminescence; U2OS counter-screen cells, complementation luminescence, 3 h; 800 tested, 13% active; AID 504913, 2011; activation, % at 9.3 µM; shares compounds with HTR5A ag
HTR5A ag conf: HTR5A agonists, retest of hits, confirmation, cell-based, luminescence; shares compounds with HTR5A ag; HTR5A agonist cell assay; activation, % at 9.3 µM; 800 tested, 17% active; in the data active = activation above about 17%
Hits are given with their value. In the library only some 1.1% were active in any assay of this set; here they are far more common. Cut-off read from the data, not from the text of the source, unless noted: active = activation above about 18%; inactive = the rest.

Screening Cc1ccccc1C(=O)c1cccn1CC(=O)NCc1ccccc1 returned HTR5A inv ag inactive, MOR-DOR ag-1 inactive, OPRM1-OPRD1 inv inactive and HTR5A ag inactive.
`Cc1ccc2oc(=O)c3cnn(CC(=O)NC4CCCCC4C)c3c2c1` (stereo not given) gave HTR5A inv ag inactive, MOR-DOR ag-1 inactive, OPRM1-OPRD1 inv inactive, HTR5A ag 21, MOR-DOR ag-2 inactive and HTR5A ag conf inactive.
Screening Cc1nnc(NC(=O)c2ccc(S(=O)(=O)N(C)Cc3ccccc3)cc2)o1 returned HTR5A inv ag inactive, MOR-DOR ag-1 inactive, OPRM1-OPRD1 inv inactive and HTR5A ag inactive.
For CCC(C)(C)C1CCC(NC(=O)N2CCN(c3ccccc3O)CC2)CC1 (stereo not given) the results were HTR5A inv ag inactive, MOR-DOR ag-1 inactive, OPRM1-OPRD1 inv inactive, HTR5A ag 15, MOR-DOR ag-2 inactive and HTR5A ag conf inactive.
Screening CC1CC(C)(C)NC(=S)N1CCC(=O)N1CCN(c2ccccc2)CC1 (stereo not given) returned HTR5A inv ag inactive, MOR-DOR ag-1 inactive, OPRM1-OPRD1 inv inactive and HTR5A ag inactive.
For O=C(N/N=C/c1cn(Cc2cccc(F)c2)c2ccccc12)c1cc(O)cc(O)c1 the results were HTR5A inv ag inactive, MOR-DOR ag-1 inactive, OPRM1-OPRD1 inv inactive, HTR5A ag 17, MOR-DOR ag-2 284 and HTR5A ag conf inactive.
`O=C(CCCCCn1c(SCC(=O)c2ccccc2)nc2ccccc2c1=O)NCc1ccco1` gave HTR5A inv ag inactive, MOR-DOR ag-1 inactive, OPRM1-OPRD1 inv inactive, HTR5A ag 21, MOR-DOR ag-2 59 and HTR5A ag conf 29.
Screening O=C(C1CCN(S(=O)(=O)c2ccc3c(c2)OCCO3)CC1)N1CCc2ccccc21 returned HTR5A inv ag inactive, MOR-DOR ag-1 inactive, OPRM1-OPRD1 inv inactive, HTR5A ag 33, MOR-DOR ag-2 inactive and HTR5A ag conf 23.
`CSc1cc(-c2ccc(Cl)cc2)[nH]c(=O)c1C#N` gave HTR5A inv ag inactive, MOR-DOR ag-1 inactive, OPRM1-OPRD1 inv inactive, HTR5A ag 17, MOR-DOR ag-2 inactive and HTR5A ag conf inactive.
COc1cc2cnc(-c3ccsc3)cc2cc1OC was read as HTR5A inv ag inactive, MOR-DOR ag-1 inactive, OPRM1-OPRD1 inv inactive, HTR5A ag 22, MOR-DOR ag-2 inactive and HTR5A ag conf inactive.
For Cc1c(C(=O)N2CCCCC2)c(S(=O)(=O)N2c3ccccc3CC2C)c(C)n1C (stereo not given) the results were HTR5A inv ag inactive, MOR-DOR ag-1 inactive, OPRM1-OPRD1 inv inactive and HTR5A ag inactive.
For O=C(c1ccc(Cl)c(S(=O)(=O)N2CCCC2)c1)N1CCN(c2ncccn2)CC1 the results were HTR5A inv ag inactive, MOR-DOR ag-1 inactive, OPRM1-OPRD1 inv inactive, HTR5A ag 20, MOR-DOR ag-2 inactive and HTR5A ag conf inactive.
C=CCOc1ccc(/C=C/C(=O)OCc2csc(CC(=O)Nc3ccccc3C)n2)cc1 was read as HTR5A inv ag inactive, MOR-DOR ag-1 inactive, OPRM1-OPRD1 inv inactive, HTR5A ag 19.6, MOR-DOR ag-2 33.5 and HTR5A ag conf inactive.
O=C(c1ccc(Cl)c(S(=O)(=O)NCc2ccccc2)c1)N1CCN(c2ccccn2)CC1 was read as HTR5A inv ag inactive, MOR-DOR ag-1 inactive, OPRM1-OPRD1 inv inactive, HTR5A ag 21, MOR-DOR ag-2 inactive and HTR5A ag conf inactive.
O=C(N[C@H]1C/C=C\C[C@@H](CC(=O)N(CCO)Cc2ccccc2)C(=O)N[C@H](Cc2c[nH]c3ccccc23)COC1=O)OCC1c2ccccc2-c2ccccc21 was read as HTR5A inv ag inactive, MOR-DOR ag-1 inactive, OPRM1-OPRD1 inv inactive and HTR5A ag inactive.
Cc1cc(C(=O)CCC(=O)NCC(=O)Nc2c(C)cccc2C)c(C)s1 was read as HTR5A inv ag inactive, MOR-DOR ag-1 inactive, OPRM1-OPRD1 inv inactive and HTR5A ag inactive.
`Cc1cccc(C(=O)OCC(=O)c2cccc(Br)c2)c1O` gave HTR5A inv ag inactive, MOR-DOR ag-1 inactive, OPRM1-OPRD1 inv inactive and HTR5A ag inactive.
`Nc1ccc(C(=O)C(=O)c2ccc(N)cc2)cc1` gave HTR5A inv ag inactive, MOR-DOR ag-1 inactive, OPRM1-OPRD1 inv inactive and HTR5A ag inactive.
COc1ccc(/C=C2\C(=O)NC(=O)c3ccccc32)cc1OC was read as HTR5A inv ag inactive, MOR-DOR ag-1 inactive, OPRM1-OPRD1 inv inactive and HTR5A ag inactive.
For CCC1=C(c2cc(OC)c(OC)c(OC)c2)C2(CCCC2)C(=O)O1 the results were HTR5A inv ag inactive, MOR-DOR ag-1 inactive, OPRM1-OPRD1 inv inactive and HTR5A ag inactive.
For COc1cccc(-c2sc3ccccc3c2-c2ccc(OCCN3CCCCC3)cc2)c1 the results were HTR5A inv ag inactive, MOR-DOR ag-1 inactive, OPRM1-OPRD1 inv inactive, HTR5A ag 17, MOR-DOR ag-2 inactive and HTR5A ag conf inactive.
For COc1ccc(/C=N/NC(=O)c2ccc(COc3ccccc3Cl)o2)c(OC)c1C the results were HTR5A inv ag inactive, MOR-DOR ag-1 inactive, OPRM1-OPRD1 inv inactive, HTR5A ag 21.9, MOR-DOR ag-2 inactive and HTR5A ag conf inactive.
NC(=O)CCCn1c(C(=O)c2ccc(Cl)cc2)c2ccc([N+](=O)[O-])cc2[n+]1[O-] was read as HTR5A inv ag inactive, MOR-DOR ag-1 inactive, OPRM1-OPRD1 inv inactive and HTR5A ag inactive.
Screening CNC(=O)C(=O)NCC1OCCCN1S(=O)(=O)c1cccs1 (stereo not given) returned HTR5A inv ag inactive, MOR-DOR ag-1 inactive, OPRM1-OPRD1 inv inactive and HTR5A ag inactive.
For COc1ccccc1NC(=S)N1C2CCC1CC(NC(=O)NC13CC4CC(CC(C4)C1)C3)C2 (stereo not given) the results were HTR5A inv ag inactive, MOR-DOR ag-1 inactive, OPRM1-OPRD1 inv inactive, HTR5A ag 16, MOR-DOR ag-2 inactive and HTR5A ag conf inactive.
COc1ccccc1NS(=O)(=O)c1cccc(C(=O)N/N=C/c2ccc(C)o2)c1 was read as HTR5A inv ag inactive, MOR-DOR ag-1 inactive, OPRM1-OPRD1 inv inactive and HTR5A ag inactive.
Screening CC(Oc1cccc(F)c1)C(=O)Nc1ccc(N2CCOCC2)cc1 (stereo not given) returned HTR5A inv ag inactive, MOR-DOR ag-1 inactive, OPRM1-OPRD1 inv inactive, HTR5A ag 17, MOR-DOR ag-2 inactive and HTR5A ag conf inactive.
Screening O=C(NCCc1c[nH]c2ccccc12)C1CCN(c2nnc(N3CCCC3=O)s2)CC1 returned HTR5A inv ag inactive, MOR-DOR ag-1 inactive, OPRM1-OPRD1 inv inactive, HTR5A ag 42, MOR-DOR ag-2 inactive and HTR5A ag conf 47.
Cc1ccccc1-n1nc2c(c1NC(=O)C1CCCC1)CS(=O)(=O)C2 was read as HTR5A inv ag inactive, MOR-DOR ag-1 inactive, OPRM1-OPRD1 inv inactive and HTR5A ag inactive.
For O=C1Nc2ccccc2C1=Nc1ccc(S(=O)(=O)Nc2nccs2)cc1 the results were HTR5A inv ag inactive, MOR-DOR ag-1 inactive, OPRM1-OPRD1 inv inactive and HTR5A ag inactive.
